The list is not random: actives were taken first. Their share in the collection is about 7.2%.
Marburg entry inh: inhibitors of Marburg virus binding or cell entry; Marburg virus pseudotyped entry inhibition, cell reporter; Potency, µM (highest dose often 37.8 µM), without a hit: top-dose activity change, negative = inhibition, usual class: inhibitors; 1.8% of 300,000 active; calls by dose curve; tested in HEK293 cells
FMDV antiviral: foot and mouth disease virus antiviral activity; FMDV antiviral cell-based qHTS; Potency, µM (top dose mostly 57.9 µM), for inactives: top-dose activity change, negative = inhibition, usual class: inhibitors; 1.2% of 410,000 active; calls by dose curve; tested in HEK293T cells; further: read-out not given here; nearly all actives have a fitted effect of over 45% in size
HCV inh: HCV inhibition | Huh7.5.1 HCVcc-Cre infection, luciferase reporter, 44 h | Potency, µM (top dose mostly 41.8 µM), for the others: at the top dose activity change, negative = inhibition, usual class: inhibitors | 3.4% of 340,000 active
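A cell-based infection assay in which seeded cells (1,000 per well) receive test compound after 4 h, are inoculated with HCVcc-Cre at approximately 0.5 moi, and are incubated 44 h before luminescence detection.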
RE007 growth inh: less growth of the S. pombe RE007 Vpr strain. S. pombe RE007 Vpr strain, BacTiter-Glo ATP luminescence, 24 h. 0.21% of 360,000 active. Potency, µM (series often up to 92.2 µM), for inactives: top-dose activity change, negative = less growth, usual class: inhibitors; active means well fitted falling curve with a large enough effect; inconclusive means small, poorly fitted or top-dose-only effect; inactive means no such curve, though single readings can be large or run the other way; further: nearly all actives have a fitted effect of over 50% in size
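Fission yeast strain RE007, carrying one chromosomally integrated HIV-1 vpr copy, was seeded at OD 0.01 in PMG+AL medium with 23 nL pinned compound. After 24 h at 30 °C and 99% humidity, viability was read by BacTiter-Glo luminescence.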
LASV entry inh: blocks Lassa virus binding to or entry into cells; Potency, µM (titrated, usually from 37.9 µM), inactives show at the highest dose activity change, negative = inhibition, most hits filed as inhibitors; Lassa virus pseudotype entry inhibition, cell reporter; 1.2% of 300,000 active; calls by dose curve; tested in HEK293 cells; further: nearly all actives have a fitted effect of over 50% in size
Sm TGR inh: S. mansoni TGR enzyme inhibition; Q962Y6; purified TGR, DTNB reduction, TNB absorbance 405 nm; Potency, µM (doses to about 114 µM), for the others: at the top dose activity change, negative = inhibition, usual class: inhibitors; 3% of 360,000 active; AID 485364; further: nearly all actives have a fitted effect of over 60% in size
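Kinetic colorimetric format: TGR-catalysed, NADPH-driven DTNB reduction monitored via TNB absorbance. Enzyme dispensed at 20 nM; compound exposure 15 min at room temperature before reaction start.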
* hit, by the source's call; ? = inconclusive; . = not tested or not shown; [ ] = another dose, or the depositor's remark. Unless noted, the call rests on the fitted dose curve; in most records, active means well fitted curve in the direction sought with a large enough effect; inconclusive means small, poorly fitted or top-dose-only effect, or another doubt; inactive means no such curve, though single readings can be large; an effect the other way counts as inactive or inconclusive. On the % scale 0 is the no-effect control and ±100 the full control effect; potency means the concentration at half of the fitted maximal effect.

SMILES	Marburg entry inh	FMDV antiviral	HCV inh	RE007 growth inh	LASV entry inh	Sm TGR inh
COc1cccc2c1Oc1ncccc1N(c1ccc(C(=O)NCc3ccccc3C)s1)C2	.	-20%	.	.	-22%[46.1 µM]	2%
C[n+]1ccc(/C=N/Nc2nc(Cl)c(C#N)c(Cl)c2Cl)cc1	.	-20%	?	?	.	11µM*
FC(F)(F)c1cc(CN2CCCC3(CCNCC3)C2)cc(C(F)(F)F)c1	.	-13%	.	.	.	.
COc1ccc2c(CNCc3ccccc3OC)c(C(=O)O)n(Cc3ccc(F)cc3Cl)c2c1	.	-7%	.	.	16%[46.1 µM]	0%
O=C(CCCn1c2ccccc2c(=O)c2ccccc21)Nc1cccc(Cl)c1	.	?	.	.	?	2%
CC(C)(CCl)C(=O)Nc1ccc(OC(F)(F)F)cc1	7%[46.1 µM]	5%	-9%	1%	-10%[46.1 µM]	39%
COc1ccc(-c2csc(NC(=O)CSc3ccc(Br)cc3)n2)c(OC)c1	?	?	-9%	7%	13µM*	-21%
CC1(C)CC(=O)/C(=C\c2cccc([N+](=O)[O-])c2)C(C)(C)N1	?	?	10%	-6%	?	?
CCOc1cc(C2C(C#N)=C(N)OC(C)=C2C(C)=O)c(Br)c(Br)c1OC(C)C (centres undefined)	-38%	-6%	-12%	13%	?	?
O=C(N[C@H]1CCC(=O)N(CCSc2ccc(Br)cc2)CC1)OCc1ccccc1	.	32µM*	?	-11%	.	0%
CC(C)(C)c1ccc(O[C@@H]2[C@H](O)CO[C@@H]2C=CC#Cc2ccccc2)cc1	-9%[14.2 µM]	.	.	.	.	.
CCN(CC)S(=O)(=O)c1cc(NC(=O)C2CCN(c3ncnc4sc(C)c(C)c34)CC2)ccc1Cl	3.5µM*	8.9µM*	6.3µM*	-6%	?	2%
CCOc1ccc(S(=O)(=O)c2c(C(=O)c3ccc(CC)cc3)cnc3ccc(C)cc23)cc1	?	-5%	.	.	.	-7%
CN(Cc1ccco1)c1nc(-c2cccnc2)nc2ccccc12	.	-7%	.	.	.	.
N#CC1(C#N)CC(C=O)=C(N)C1(C#N)CC(=O)c1ccc(F)cc1 (centres undefined)	?	-24%	26%	-4%	17%	20µM*
c1ccc(N2CC3CCc4ccccc4C3=N2)cc1 (centres undefined)	?	-2%	-1%	-4%	?	45µM*
COc1ccc(NC(=O)Cn2cc(S(=O)(=O)Cc3ccc(F)cc3)c3ccccc32)cc1OC	.	-18%	.	.	22%[46.1 µM]	-5%
CCC(OCC(O)CN1CCN(CCN2C(=O)c3cccc4cccc(c34)C2=O)CC1)c1ccccc1 (centres undefined)	?	28µM*	7.9µM*	2%	?	-9%
COc1cc(O)c(C(=O)O)c(O)c1	.	3%	.	.	.	.
CC(C)CCNC(=O)C(c1ccc(O)cc1)N(Cc1cccs1)C(=O)C1COc2ccccc2O1 (centres undefined)	?	?	13µM*	3%	16µM*	-3%
COCCC(=O)Nc1ccc2c(c1)CN(C(=O)c1ccc(CSC)o1)CC2	-5%[46.1 µM]	5%	10µM*	57%	-17%[46.1 µM]	45µM*
COC(=O)c1c(-c2cccs2)csc1NC(=O)c1cccc(Cl)c1	?	42%	.	.	14%[46.1 µM]	0%
Cc1cccc(NC(=O)C2C(C(=O)O)C3C=CC2C32CC2)c1C (centres undefined)	-14%	-29%	5%	2%	-23%	9%[11.4 µM]
Cc1ccc(-c2nc3s/c(=C\c4ccco4)c(=O)n3n2)cc1	10%	.	12%	2%	16%	?
CN(C)CCCn1c(=O)n(Cc2ccco2)c(=O)c2c3c(sc21)CCCCC3	?	-23%	?	4%	?	35µM*
SMILES	Marburg entry inh	FMDV antiviral	HCV inh	RE007 growth inh	LASV entry inh	Sm TGR inh
CC1CCCCN1C(=O)CSc1c2c(nc3cc(Cl)ccc13)CCCC2 (centres undefined)	7%[46.1 µM]	?	.	.	2%[46.1 µM]	0%
CCCn1c2c(c(O)c(C(=O)NCc3ccccc3)c1=O)CCCC2	-6%	-11%	5µM*	-2%	-24%	0%
COc1cccc(Nc2nc(N)nc(CCl)n2)c1	?	16%	?	3%	?	20µM*
COc1ccc(CCN(C)C(=O)COC(=O)/C=C/c2ccc(C)o2)cc1OC	6%	-10%	-3%	4%	24%	16µM*
COc1ccc(-c2nn(-c3ccccc3)cc2/C=C2/SC(=S)N(CCC(=O)O)C2=O)c(C)c1	?	32µM*	19%	1%	2%[46.1 µM]	6%
Cc1c(N=C2C=C(Br)C(=O)C(Br)=C2)c(=O)n(-c2ccccc2)n1C	2%[46.1 µM]	2%	-8%	?	-9%	2.8µM*
COc1cccc(/C=N/Nc2nc(Nc3ccc([N+](=O)[O-])cc3)nc(N3CCCC3)n2)c1O	2µM*	-7%	?	0%	?	2%
Cc1ccc(NC(=O)c2cnc3sc(N4CCOCC4)nn3c2=O)cc1N(C)C	7%[46.1 µM]	32µM*	.	.	.	-3%
C=CCc1ccccc1OCC(O)CN1CCN(CCN2C(=O)c3cccc4cccc(c34)C2=O)CC1 (centres undefined)	11µM*	28µM*	14µM*	10%	?	-1%
CCc1ccccc1NC(=O)CNC(=O)CCC(=O)c1cc(C)sc1C	.	-10%	.	-4%	.	.
Clc1ccc(Nc2nc(-c3ccccc3)c3ccccc3n2)c(Cl)c1	.	8%	.	.	-11%[46.1 µM]	-7%
CN(C(=O)Cn1cc(S(=O)(=O)N2CCN(c3ccccc3F)CC2)c2ccccc2c1=O)c1ccc(Cl)cc1	?	-6%	.	.	-12%[46.1 µM]	9%
COc1cccc(C(C(=O)NC(C)(C)C)N(CCC(C)C)C(=O)CCC(=O)Nc2cc(C)on2)c1OC (centres undefined)	8.9µM*	-16%	-5%	-10%	-17%[46.1 µM]	.
C(#Cc1ccccc1)C[N+]1(CC#Cc2ccccc2)CCCC1	?	-10%	-18%	-1%	?	-19%
COc1ccc(-c2csc(NC(=O)CSCC(=O)Nc3cc(C)on3)n2)c(OC)c1	3%	6%	?	22%	1%	8%
Cc1cccc(-n2cc(-c3ccccc3)nc2SCC(=O)Nc2ccccc2Cl)c1	.	-4%	.	.	-1%[46.1 µM]	-5%
CCCCOc1cccc(C(=O)Nc2ccc3oc(-c4cccnc4)nc3c2)c1	.	16µM*	.	.	26%[46.1 µM]	6%
Cc1cccc(N2CCN(C(=O)c3ccc4c(c3)OCCO4)CC2C)c1 (centres undefined)	4%[46.1 µM]	7%	16%	-9%	-2%	1%
CC(C)N1CCC(N2CCN(C3CCCC3)CC2CCO)CC1 (centres undefined)	-11%[46.1 µM]	-1%	4%	-5%	14%	.
COc1ccc(-c2cc(C(F)(F)F)nc(SCC(=O)Nc3ccc(C(C)=O)cc3)n2)cc1	?	-28%	.	.	-13%[46.1 µM]	-6%
CCn1c2ccccc2c2cc(NC(=O)c3cc(OC)c(OC)c(OC)c3)ccc21	1.4µM*	-9%	?	-18%	?	3%

From PubChem BioAssay
